# Test results reported in PubChem BioAssay AID504329 (Southern Research Specialized Biocontainment Screening …, 2011).
# Hit rate of the full screen: of about 340,000 compounds, about 1,000 (0.29%) were called active. These entries were drawn from the full list. Measured potencies and affinities stand elsewhere. A number with no mark means an inactive call. Rule as the data show it: inconclusive = inhibition above about 27% without an active follow-up result; inactive = below that.
# Test: H1N1 influenza NS1A inhibitors, functional cell based assay (AID 504329)
# Settings: percent inhibition, at 12.5 µM, hits give high values
row,SMILES,inhibition
1,COCCN1C(=O)N[C@@H](CCc2ccccc2)[C@@H](C(=O)OC)[C@H]1C,-8.6%
2,COc1ccccc1NC(=O)CSc1nnc(CNC(=O)c2cccs2)o1,-6.38%
3,O=C(Cn1cnc(S(=O)(=O)N2CCCCC2)c1)Nc1ccc(OC(F)(F)F)cc1,2.65%
4,O=S(=O)(Nc1ccc2c(c1)OCCO2)c1c(F)cccc1F,-2%
5,NNc1nc(Nc2ccccc2)nc(Nc2ccccc2)n1,-2.5%
6,CNc1nc(Cl)nc(Nc2ccccc2)n1,6.99%
7,O=C(CCS(=O)CCC(=O)NCc1ccccc1)NCc1ccccc1,-7.22%
8,CCN1C(=O)/C(=C/C=C2\C=CN(CC)c3ccccc32)SC1=S,21%
9,CCN1C(=O)/C(=C/C=C2/Sc3ccccc3N2CCO)SC1=S,8.17%
10,CC(=O)c1ccc(N2CCN(C(=O)Cc3n[nH]c(=O)c4ccccc34)CC2)cc1,2.74%
11,COc1cccc(CN(C)C(=O)c2cccc(OCc3ccccc3)c2)c1,5.5%
12,Cc1cc(OC(C)C(=O)NCCN2CCOCC2)c2c(C)c(C)c(=O)oc2c1 (centres undefined),2.99%
13,CCOC(=O)/C(N=Nc1c(C)n(C)n(-c2ccccc2)c1=O)=C(/O)c1ccccc1,3.43%
14,CC(=O)/C(N=Nc1c(C)n(C)n(-c2ccccc2)c1=O)=C(\C)O,1.66%
15,Cc1c(N=N/C(C(=O)Nc2ccccc2)=C(/O)c2ccccc2)c(=O)n(-c2ccccc2)n1C,12.5%
16,COC(=O)/C(N=Nc1c(C)n(C)n(-c2ccccc2)c1=O)=C(\C)O,8.11%
17,CCOC(=O)CC(NC(=O)c1cc2cccc(OC)c2oc1=O)c1ccc(OC)cc1 (centres undefined),-20.4%
18,COc1ccc(-n2c(=O)c3ccccc3n(CC(=O)NC3CCCCC3)c2=O)cc1OC,10.9%
19,O=S(=O)(c1ccc(Cl)cc1)N1CCCC1c1cccnc1 (centres undefined),-6.92%
20,COc1ccc(CNC(=O)C(OC(=O)c2ccco2)c2ccccc2F)cc1 (centres undefined),4.89%
21,COc1cc(C(=O)NCc2nnc(SCC(=O)N3CCCCCC3)o2)cc(OC)c1OC,0.67%
22,CC[C@@]1(C(=O)OC)N[C@H](CN(C)S(=O)(=O)c2ccc(C(C)(C)C)cc2)[C@@H]2C(=O)N(Cc3ccccc3)C(=O)[C@@H]21,-9.1%
23,Cc1ccc(Nc2nc(N)nc(-c3oc4ccccc4c3C)n2)cc1,-6.47%
24,O=C(NCc1ccccn1)C(=O)N/N=C/c1ccc2c(c1)OCO2,-4.91%
25,COc1cc(/C=N/NC(=O)C(=O)Nc2ccccn2)ccc1O,-6.98%

row,SMILES,inhibition
1,Cc1cc(/C=N/NC(=O)C(=O)NCc2ccccn2)c(C)n1-c1ccccc1,-2.44%
2,O=C(Nc1ccccn1)C(=O)Nc1ccccn1,-1.25%
3,COc1ccc(-c2c(C)nc3c(-c4ccc(F)cc4)cnn3c2N)cc1,-14.5%
4,COc1cc(C(=O)NC2=NCCS2)ccc1OCc1c(C)noc1C,-1.34%
5,O=C(CNC(=O)c1cccc(N2C(=O)c3ccccc3C2=O)c1)Nc1ccc(F)c(F)c1,-11.5%
6,COc1cc(Br)cc(CN2CCN(C)CC2)c1O,2.34%
7,COc1cc(Br)cc(CN2CCN(c3ncccn3)CC2)c1O,-10.6%
8,COc1cccc(C(=O)Oc2c(CN3CCOCC3)cc(Cl)c3cccnc23)c1,4.96%
9,Cc1c(O)c(CN2CCCC2)cc2c1oc(=O)c1ccccc12,-0.95%
10,Cc1ccc2c(c1)N(CCC(=O)NC1CC1)C(=O)C(C)O2 (centres undefined),-4.26%
11,COC(=O)c1cc(NC(=S)Nc2cc(Cl)cc(Cl)c2)cc(C(=O)OC)c1,-5.67%
12,CN(Cc1ccc(F)cc1)C(=O)c1ccc(NC(=O)CC2SC(N3CCCC3)=NC2=O)cc1 (centres undefined),9.52%
13,Cc1ccc(OCc2nnc(SCC(=O)Nc3ncc(C)s3)o2)cc1,-2.25%
14,CCCC(=O)Nc1ccc(NC(=O)c2cccs2)cn1,20.7%
15,CN(C)c1ccc(CCc2ccc(N)cc2)cc1,14.3%
16,CN(C)c1ccc(CN(C)C2CCCCC2)cc1,-7.34%
17,CCN(Cc1ccccc1)c1ccccc1,-3.09%
18,NC(N)=N/N=C/c1ccc(N(c2ccccc2)c2ccccc2)cc1,-36.1%
19,Cc1cccc(C)c1NC(=S)N(CCN(C)C)C(C)c1ccccn1 (centres undefined),10.7%
20,Cc1ccc(C)c(NC(=S)N(CCN(C)C)C(C)c2ccccn2)c1 (centres undefined),4.89%
21,Cc1cc(=O)[nH]c(SCC(=O)Nc2ccc(C)c(S(=O)(=O)N3CCCCC3)c2)n1,14%
22,O=C(CNC(=O)c1ccco1)Nc1ccc2c(c1)OCCO2,5.25%
23,COc1ccc(/C=C/C(=O)NC(=S)NNC(=O)c2c(-c3ccccc3)noc2C)cc1,-5.37%
24,Cc1[nH]c(=S)[nH]c(=O)c1CCOc1ccccc1,21.1%
25,O=S(=O)(c1ccc(NC(=S)N/N=C/c2ccc(O)c(O)c2)cc1)N1CCOCC1,7.64%

row,SMILES,inhibition
1,NNC(=S)Nc1ccc(S(=O)(=O)N2CCOCC2)cc1,-2.99%
2,O=S(=O)(c1ccc(NC(=S)Nc2ccccc2)cc1)N1CCOCC1,1.71%
3,O=C(N/N=C/c1cc(Cl)cc([N+](=O)[O-])c1O)c1cccc(S(=O)(=O)N2CCOCC2)c1,13%
4,Cc1sc2ncnc(OCC(=O)NC(C)C(C)C)c2c1C (centres undefined),11.9%
5,N/C(=N\[N+](=O)[O-])N1CCN(C(=O)OC2CCCC2)CC1,0.06%
6,CCN(CC(=O)Nc1c(F)cccc1F)C(=O)CCNC(=O)c1ccc([N+](=O)[O-])cc1,-2.66%
7,Cc1ccc2oc(-c3ccccc3C(=O)O)cc(=O)c2c1,1.72%
8,O=C(O)c1cccc(-c2ccccc2)c1O,-26.6%
9,CN1CCN(C(=O)Nc2ccc([N+](=O)[O-])cc2)CC1,15.5%
10,O=C1CN(CC(=O)N2CCCCC2)c2ccccc2O1,16%
11,O=C(CN1CCOc2ccccc21)NCc1ccco1,-0.84%
12,O=C(Cn1[nH]c(=O)c2ccccc2c1=O)OCC(=O)c1ccc(Br)cc1,5.91%
13,COc1ccc(C(=O)COC(=O)Cn2nnc3ccccc32)cc1Br,18.7%
14,O=C(CN1C(=O)c2ccccc2C1=O)OCC(=O)c1ccccc1,-5.68%
15,COc1ccc(C(=O)COC(=O)C2CC3CCCC(C2)C3=O)cc1Br (centres undefined),-3.01%
16,O=C(CN1C(=O)C2C3C=CC(C3)C2C1=O)OCC(=O)c1ccc(Br)cc1 (centres undefined),4.57%
17,CCC1Oc2ccccc2N(CC(=O)NCc2ccco2)C1=O (centres undefined),-8.15%
18,Cc1c(C)c2ccc(OCC(=O)N3CCN(c4ccccc4)CC3)cc2oc1=O,4.8%
19,COc1cc(C2NC(=O)NC(c3ccccc3)=C2C(C)=O)cc(Cl)c1OCC(=O)O (centres undefined),-2.44%
20,CC[C@@]1(C(=O)OC)N[C@H](CN(C)S(=O)(=O)c2ccc(OC)cc2)[C@@H]2C(=O)N(C)C(=O)[C@@H]21,-26.2%
21,Cc1ccc(S(=O)(=O)NCC(=O)OCC(=O)NCc2ccco2)cc1,-3.09%
22,O=C(Nc1cccc(Cl)c1)c1cnccn1,-1.59%
23,O=C(CCC(=O)Nc1ccc(F)cc1)N/N=C/c1ccc(O)cc1O,9.41%
24,C/C(=N\NC(=S)Nc1ccccc1C)c1ccc(O)cc1,10.4%
25,Cc1cccc(NC(=S)N/N=C/c2cccc(O)c2)c1C,-3.84%

row,SMILES,inhibition
1,O=C(CCC(=O)Nc1ccc(F)cc1)N/N=C/c1ccccc1O,-5.76%
2,Fc1ccc(NC(=S)N/N=C/c2ccc(F)c(F)c2)cc1,0.18%
3,Fc1ccc(NC(=S)NN=Cc2ccccc2Cl)cc1,-9.24%
4,Cc1ccc(S(=O)(=O)NCc2ccccc2)cc1C(=O)N1CCN(S(=O)(=O)c2ccccc2)CC1,-12.2%
5,COC(=O)C1SCCN1S(=O)(=O)c1ccc(Cl)cc1 (centres undefined),-20.7%
6,CN(C)c1nc(OCC(=O)NC(C)(C)C)nc(N(C)C)n1,-0.43%
7,O=C(c1ccc(Br)c(S(=O)(=O)N2CCOCC2)c1)N1CCN(C/C=C/c2ccccc2)CC1,-13%
8,CC1(c2ccc3c(c2)OCCO3)NC(=O)N(CC(=O)Nc2ccccc2SCC#N)C1=O (centres undefined),-12.2%
9,O=S(=O)(c1cc(O)ccc1O)c1cccc2c(S(=O)(=O)c3cc(O)ccc3O)cccc12,12.4%
10,Oc1ccc(N=Nc2ccc(Br)cc2)c(O)c1,-16.2%
11,O=S(=O)(O)c1cc(O)ccc1O,1.1%
12,Oc1ccc(N=Nc2ccc3c(c2)OCCO3)c(O)c1,12.8%
13,CC(OC(=O)c1ncc(Cl)c(Cl)c1Cl)C(=O)NC1CCCCC1C (centres undefined),-15.4%
14,CN1C=C/C(=C\c2cc[n+](C)c3ccccc23)c2ccccc21,1.31%
15,COc1ccc(/C=C/c2ccc3ccccc3[n+]2C)cc1OC,-10.2%
16,CC(C)CCC(C)NC(=O)Cc1ccc(S(=O)(=O)N2CCOCC2)s1 (centres undefined),-3.75%
17,O=C(Nc1nc(-c2ccncc2)cs1)c1ccco1,21.8%
18,CC(=O)Nc1ccc(C(=O)Nc2nc(-c3cccnc3)cs2)cc1,4.3%
19,C/C(=N\NC(=O)C1COc2ccccc2O1)c1cccs1 (centres undefined),-4.26%
20,O=C(Nc1nc(-c2ccccn2)cs1)c1cccc(-n2cnnn2)c1,-28.6%
21,C/C(=N\NC(=O)C1COc2ccccc2O1)c1ccc(C)o1 (centres undefined),7.81%
22,O=C(Nc1nc(-c2ccccn2)cs1)c1ccc2c(c1)OCCO2,4.21%
23,O=C(Nc1nc(-c2ccccn2)cs1)c1ccc(Cl)s1,12.2%
24,O=C(Nc1nc(-c2ccccc2)cs1)c1ccco1,1.53%
